Our source for the binding signal values is article PMC11006913.

Numbering of substitutions follows the chain as printed.

Common to all, as to assay: PBM; 200 nM protein, PBS
Holding throughout (details): dsDNA, one strand shown

Experiment [1] concerns the target NKX2-5 (Homo sapiens, UniProt P52952 125-210, R139K).
Experiment [2] concerns the target T1, NKX2-4 (Homo sapiens, UniProt Q9H2Z4 175-261, P217L).
T1 sequence: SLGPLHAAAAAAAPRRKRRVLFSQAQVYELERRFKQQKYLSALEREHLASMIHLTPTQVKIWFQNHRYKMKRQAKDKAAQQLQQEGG

In experiment [3] the target is T2, NKX2-4 (Homo sapiens, UniProt Q9H2Z4 175-261, T231S).
T2 sequence: T1 sequence with L43P, T57S

The target of experiment [4] is T3, NKX2-4 (Homo sapiens, UniProt Q9H2Z4 175-261).
T3 sequence: T1 sequence with L43P

The target of experiment [5] is T4, NKX2-6 (Homo sapiens, UniProt A6NCS4 118-204, R150C).
T4 sequence: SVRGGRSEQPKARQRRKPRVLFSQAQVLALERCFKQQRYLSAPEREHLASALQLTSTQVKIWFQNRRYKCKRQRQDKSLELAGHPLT

Experiment [6] concerns the target T5, NKX2-6 (Homo sapiens, UniProt A6NCS4 118-204).
T5 sequence: T4 sequence with C33R

For experiment [7], the target named is T6, NKX2-4 (Homo sapiens, UniProt Q9H2Z4 175-261, R246Q).
T6 sequence: T1 sequence with L43P, R72Q

The target in experiment [8] is T7, NKX2-6 (Homo sapiens, UniProt A6NCS4 118-204, F151L).
T7 sequence: T4 sequence with C33R, F34L

Experiment [9] deals with NKX3-2 (Homo sapiens, UniProt P78367 192-278, P234S).
Experiment [10] addresses NKX2-5 (Homo sapiens, UniProt P52952 125-210).
For experiment [11], the target named is NKX3-2 (Homo sapiens, UniProt P78367 192-278).
Experiment [12] has as its target T8, VENTX (Homo sapiens, UniProt O95231 78-163, R121Q).
T8 sequence: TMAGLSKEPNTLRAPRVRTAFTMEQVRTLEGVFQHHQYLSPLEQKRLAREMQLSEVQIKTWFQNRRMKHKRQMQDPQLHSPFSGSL

The target of experiment [13] is T9, VENTX (Homo sapiens, UniProt O95231 78-163).
T9 sequence: T8 sequence with Q44R

Experiment [14] concerns the target T10, VENTX (Homo sapiens, UniProt O95231 78-163, Y115F).
T10 sequence: T8 sequence with Y38F, Q44R

NKX3-2 (Homo sapiens, UniProt P78367 192-278, P234S), sequence (P78367 192-278 P234S): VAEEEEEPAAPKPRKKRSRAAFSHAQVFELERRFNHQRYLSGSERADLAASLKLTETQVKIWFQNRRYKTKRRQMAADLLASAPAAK
NKX2-5 (Homo sapiens, UniProt P52952 125-210), sequence (P52952 125-210): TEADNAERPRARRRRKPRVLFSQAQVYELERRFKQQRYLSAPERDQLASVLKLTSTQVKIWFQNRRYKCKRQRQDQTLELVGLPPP
NKX3-2 (Homo sapiens, UniProt P78367 192-278), sequence (P78367 192-278): as the sequence (P78367 192-278 P234S) above, with S43P counted along it
NKX2-5 (Homo sapiens, UniProt P52952 125-210, R139K), sequence (P52952 125-210 R139K): as the sequence (P52952 125-210) above, with R15K counted along it

In the case of AACCACTT, the binding signal with NKX2-5 [1] was 12.9 upbm affinity estimate (log intensity, higher = more binding, comparable within an allelic series); with NKX2-4 [2], 12.7 upbm affinity estimate (log intensity, higher = more binding, comparable within an allelic series); with NKX2-4 [3] it was 13.1 upbm affinity estimate (log intensity, higher = more binding, comparable within an allelic series); with NKX2-4 [4] it was 12.6 upbm affinity estimate (log intensity, higher = more binding, comparable within an allelic series); with NKX2-6 [5], 12 upbm affinity estimate (log intensity, higher = more binding, comparable within an allelic series); in the experiment with NKX2-6 [6], 13.7 upbm affinity estimate (log intensity, higher = more binding, comparable within an allelic series). Also, the binding signal with NKX2-4 [7] was 13.2 upbm affinity estimate (log intensity, higher = more binding, comparable within an allelic series); with NKX2-6 [8], 10.9 upbm affinity estimate (log intensity, higher = more binding, comparable within an allelic series); with NKX3-2 [9], 12.9 upbm affinity estimate (log intensity, higher = more binding, comparable within an allelic series); with NKX2-5 [10], 12.8 upbm affinity estimate (log intensity, higher = more binding, comparable within an allelic series); with NKX3-2 [11] it was 12.9 upbm affinity estimate (log intensity, higher = more binding, comparable within an allelic series).

Turning to ACAAGTGG, the binding signal with NKX2-5 [1] is 12.9 upbm affinity estimate (log intensity, higher = more binding, comparable within an allelic series); with NKX2-4 [2], 12.6 upbm affinity estimate (log intensity, higher = more binding, comparable within an allelic series); with NKX2-4 [3] it was 13.1 upbm affinity estimate (log intensity, higher = more binding, comparable within an allelic series); in the experiment with NKX2-4 [4], 12.5 upbm affinity estimate (log intensity, higher = more binding, comparable within an allelic series); in the experiment with NKX2-6 [5] it was 12 upbm affinity estimate (log intensity, higher = more binding, comparable within an allelic series); in the experiment with NKX2-6 [6], 13.7 upbm affinity estimate (log intensity, higher = more binding, comparable within an allelic series). Also, the binding signal in the experiment with NKX2-4 [7] is 13.2 upbm affinity estimate (log intensity, higher = more binding, comparable within an allelic series); in the experiment with NKX2-6 [8], 10.8 upbm affinity estimate (log intensity, higher = more binding, comparable within an allelic series); with NKX3-2 [9], 12.6 upbm affinity estimate (log intensity, higher = more binding, comparable within an allelic series); with NKX2-5 [10], 12.8 upbm affinity estimate (log intensity, higher = more binding, comparable within an allelic series); with NKX3-2 [11] it was 12.7 upbm affinity estimate (log intensity, higher = more binding, comparable within an allelic series).

As for AAGTGGTC, the binding signal with NKX2-5 [1] was 12.6 upbm affinity estimate (log intensity, higher = more binding, comparable within an allelic series); with NKX2-4 [2] it was 12.4 upbm affinity estimate (log intensity, higher = more binding, comparable within an allelic series); with NKX2-4 [3], 12.8 upbm affinity estimate (log intensity, higher = more binding, comparable within an allelic series); with NKX2-6 [5], 11.8 upbm affinity estimate (log intensity, higher = more binding, comparable within an allelic series); with NKX2-6 [6], 13.4 upbm affinity estimate (log intensity, higher = more binding, comparable within an allelic series); in the experiment with NKX2-6 [8], 10.5 upbm affinity estimate (log intensity, higher = more binding, comparable within an allelic series). In addition, the binding signal with NKX3-2 [9] is 12.9 upbm affinity estimate (log intensity, higher = more binding, comparable within an allelic series); with NKX2-5 [10] it was 12.6 upbm affinity estimate (log intensity, higher = more binding, comparable within an allelic series); with NKX3-2 [11], 12.9 upbm affinity estimate (log intensity, higher = more binding, comparable within an allelic series).

As for CTGGCCAG, the binding signal with NKX2-5 [1] is 8.81 upbm affinity estimate (log intensity, higher = more binding, comparable within an allelic series); in the experiment with VENTX [12], 8.26 upbm affinity estimate (log intensity, higher = more binding, comparable within an allelic series); with VENTX [13], 8.37 upbm affinity estimate (log intensity, higher = more binding, comparable within an allelic series); with VENTX [14] it was 8.37 upbm affinity estimate (log intensity, higher = more binding, comparable within an allelic series); with NKX2-5 [10] it was 8.9 upbm affinity estimate (log intensity, higher = more binding, comparable within an allelic series).

For TAAGTGTA, the binding signal was 12.5 upbm affinity estimate (log intensity, higher = more binding, comparable within an allelic series) with NKX2-5 [1]; 12.4 upbm affinity estimate (log intensity, higher = more binding, comparable within an allelic series) in the experiment with NKX2-4 [2]; 12.8 upbm affinity estimate (log intensity, higher = more binding, comparable within an allelic series) with NKX2-4 [3]; 12.3 upbm affinity estimate (log intensity, higher = more binding, comparable within an allelic series) with NKX2-4 [4]; 11.7 upbm affinity estimate (log intensity, higher = more binding, comparable within an allelic series) with NKX2-6 [5]; 13.4 upbm affinity estimate (log intensity, higher = more binding, comparable within an allelic series) in the experiment with NKX2-6 [6]. Also, the binding signal with NKX2-4 [7] is 12.9 upbm affinity estimate (log intensity, higher = more binding, comparable within an allelic series); with NKX2-6 [8] it was 10.9 upbm affinity estimate (log intensity, higher = more binding, comparable within an allelic series); in the experiment with NKX2-5 [10], 12.4 upbm affinity estimate (log intensity, higher = more binding, comparable within an allelic series).

As to CTCTTAAG, the binding signal with NKX2-5 [1] was 12.3 upbm affinity estimate (log intensity, higher = more binding, comparable within an allelic series); with NKX2-4 [2], 12.5 upbm affinity estimate (log intensity, higher = more binding, comparable within an allelic series); with NKX2-4 [3], 12.7 upbm affinity estimate (log intensity, higher = more binding, comparable within an allelic series); in the experiment with NKX2-4 [4], 12.3 upbm affinity estimate (log intensity, higher = more binding, comparable within an allelic series); in the experiment with NKX2-6 [6], 13.5 upbm affinity estimate (log intensity, higher = more binding, comparable within an allelic series); in the experiment with NKX2-4 [7], 12.9 upbm affinity estimate (log intensity, higher = more binding, comparable within an allelic series). In addition, the binding signal with NKX2-6 [8] was 10.6 upbm affinity estimate (log intensity, higher = more binding, comparable within an allelic series); with NKX2-5 [10], 12.3 upbm affinity estimate (log intensity, higher = more binding, comparable within an allelic series).

CCACTCGA: the binding signal is 12.5 upbm affinity estimate (log intensity, higher = more binding, comparable within an allelic series) with NKX2-5 [1]; 12.6 upbm affinity estimate (log intensity, higher = more binding, comparable within an allelic series) with NKX2-4 [2]; 13.1 upbm affinity estimate (log intensity, higher = more binding, comparable within an allelic series) in the experiment with NKX2-4 [3]; 12.4 upbm affinity estimate (log intensity, higher = more binding, comparable within an allelic series) in the experiment with NKX2-4 [4]; 11.6 upbm affinity estimate (log intensity, higher = more binding, comparable within an allelic series) with NKX2-6 [5]; 13.1 upbm affinity estimate (log intensity, higher = more binding, comparable within an allelic series) with NKX2-4 [7]. Further, in the experiment with NKX2-5 [10], the binding signal is 12.2 upbm affinity estimate (log intensity, higher = more binding, comparable within an allelic series).
